The text below walks through data of PubChem BioAssay (NCATS).

Test [1] concerns the target Mitogen-activated protein kinase 10 (Mus musculus) (UniProt Q61831). The test is described as follows: JNK3 AlphaScreen Assay (AID 530; active = well fitted curve in either direction with a large enough effect, not every such curve was filed as active;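 also: kinase came from lysate of stimulated human HepG2 cells; signal reports phosphorylation of biotinylated GST-cJun 1-79 at Ser73 with 10 µM ATP; series mostly up to about 57 µM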). In short, it runs like this: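 qHTS format: compounds tested as titrations against IL-1beta/TNF-alpha-activated HepG2 lysate JNK3 with biotin-GST-cJun substrate and 10 uM ATP at room temperature. Loss of anti-phospho-cJun AlphaScreen signal indicates inhibition.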

Test [2] concerns the target Cytochrome P450 3A4 (Homo sapiens) (UniProt P08684). In words: qHTS Assay for Inhibitors and Substrates of Cytochrome P450 3A4 (AID 884). Also: series mostly up to about 57 µM; nearly all actives have a fitted effect of over 50% in size. The essentials: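 20 nM human CYP3A4 with 25 uM Luciferin-PPXE (at KM) in 200 mM KPO4, preincubated 10 min with compound; NADPH regeneration started a 60 min RT reaction. Luciferin detected by luminescence, normalized to 57 uM ketoconazole as full inhibition.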
A general note: qHTS replaces the single test concentration by a dilution series.

The target of test [3] is Calcium and integrin-binding protein 1 (Homo sapiens) (UniProt Q99828). The test is described as follows: Primary qHTS for Identification of Calcium Integrin Binding Protein 1 (CIB1) Competitor (AID 1508620).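 Also: GST tagged CIB1 binding a fluorescein labelled alphaIIb integrin peptide tracer; top concentration of the series differs between compounds.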 In short, it runs like this:
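Fluorescence polarization competition: GST-tagged CIB1 (1 uM final) preincubated with compound 15 min at room temperature, then FITC-labelled alphaIIb peptide (100 nM final) added. After 15 min at room temperature, polarization read at Ex 480/Em 540.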

In test [4] the target is DNA repair nuclease/redox regulator APEX1 (Homo sapiens) (UniProt P27695). The test is described as follows: Confirmation qHTS Assay for Inhibitors of the Human Apurinic/apyrimidinic Endonuclease 1 (APE1) (AID 2572). Also: potency is read from the fitted curve at half-maximal effect; nearly all actives have a fitted effect of over 30% in size. The note with it: purified APE1, fluorogenic abasic-site DNA cleavage. In short, it runs like this:
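Readout: kinetic fluorescence (Ex 525, Em 598 nm) from APE1 incision of a 5'-TAMRA, 3'-BHQ-2 duplex containing a THF abasic site at 50 nM final. Compound preincubation 15 min, room temperature.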

The target in test [5] is Tyrosyl-DNA phosphodiesterase 1 (Homo sapiens) (UniProt Q9NUW8). The test is described as follows: Confirmation Assay for Inhibitors of Tyrosyl-DNA Phosphodiesterase (TDP1) (AID 489007). Also: potency is read from the fitted curve at half-maximal effect; nearly all actives have a fitted effect of over 40% in size. The note with it: recombinant human TDP1 enzymatic activity, dose-response. The essentials:
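Confirmation of primary-screen follow-ups in a qHTS format. Substrate cleavage by Tdp1 (1 nM) of a 3'-phosphotyrosine-FITC, 5'-biotin oligo (15 nM) was monitored as decreased AlphaScreen signal after a 5 min room-temperature reaction.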

The target of test [6] is Lethal(3)malignant brain tumor-like protein 1 (Homo sapiens) (UniProt Q9Y468). The test is described as follows: qHTS Assay for the Inhibitors of L3MBTL1: Hit Validation (AID 540279). Also: potency is read from the fitted curve at half-maximal effect; nearly all actives have a fitted effect of over 70% in size. As to conditions: L3MBTL1 methyl-lysine binding inhibition, biochemical qHTS. In short, it runs like this:
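L3MBTL1 (50 nM final) preformed 30 min with biotinylated H3(1-15)K9me1 peptide (75 nM), then compound 30 min at room temperature. Streptavidin donor and nickel chelate acceptor AlphaScreen beads (10 ug/mL each final) added for 30 min before read.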

A short description of test [7]: qHTS Assay for the Inhibitors of L3MBTL1: Hit Validationin AlphaScreen Counterscreen (AID 602224). The essentials: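 Primary-screen actives were tested against a bead-bridging control: 1 nM biotinylated His6 joined streptavidin donor and nickel acceptor beads (10 ug/mL each). Incubations were 15 min with compound, then 30 min with beads, both at room temperature.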

Test [8] deals with Phosphoglycerate kinase, glycosomal (Trypanosoma brucei brucei) (UniProt P07378). In words: qHTS for inhibitors of Phosphogylcerate Kinase: Hit Validation Screen (AID 686980). Also: potency is read from the fitted curve at half-maximal effect; nearly all actives have a fitted effect of over 65% in size. As to conditions: TbPGK coupled GAPDH assay, Kinase-Glo luminescence. In short, it runs like this:
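Luminescent ATP detection (Kinase-Glo Plus) follows a 60-minute room-temperature incubation, with wells lacking PGK as controls. Buffer: 100 mM TEA (pH 7.6), 5 mM MgCl2, 0.01% Tween-20. Coupling enzyme GAPDH (100 nM final) supplies unstable 1,3-BPG in-well.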

Test [9] deals with DNA polymerase iota (Homo sapiens) (UniProt Q9UNA4). In words: qHTS for Inhibitors of Polymerase Iota: Confirmatory Assay for Cherry-picked Compounds (AID 720496). Also: potency is read from the fitted curve at half-maximal effect. The note with it: Pol iota primer extension, TAMRA/BHQ fluorescence. The essentials:
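Recombinant human Pol iota (10 nM) was preincubated with compound for 15 min at room temperature, then 50 nM final primer/template substrate was added; the substrate carried a TAMRA-labeled reporter strand and a BHQ-2-quenched template. Fluorescence was read at 0 and 10 min.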

For test [10], the target named is Bifunctional 3'-5' exonuclease/ATP-dependent helicase WRN (Homo sapiens) (UniProt Q14191). In words: qHTS for Inhibitors of WRN Helicase: Confirmatory Assay for Cherry-picked Compounds. (AID 720497). Also: potency is read from the fitted curve at half-maximal effect; nearly all actives have a fitted effect of over 65% in size. As to conditions: WRN helicase DNA unwinding, fluorescence kinetic. The essentials:
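Helicase activity is tracked as a kinetic fluorescence signal (excitation 525 nm, emission 598 nm) after 100 nM forked duplex DNA and 2 mM ATP are added to 20 nM WRN that has been preincubated 15 min with compound at room temperature.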

A short description of test [11]: qHTS for Inhibitors of WRN Helicase: Thiazole Orange DNA Binding Counterscreen (AID 720499).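 Also: drop in dye fluorescence marks compound binding to DNA; nearly all actives have a fitted effect of over 60% in size.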 The essentials: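 After pintool transfer of compounds into a thiazole orange/DNA mixture (100 nM and 50 nM respectively) and 15 min at room temperature, plates were imaged for fluorescence at 530 nm emission, 480 nm excitation.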
In test [12] the target is DNA polymerase kappa (Homo sapiens) (UniProt Q9UBT6). The test is described as follows: qHTS for Inhibitors of Polymerase Kappa: Confirmatory Assay for Cherry-picked Compounds (AID 720501). Also: potency is read from the fitted curve at half-maximal effect. As to conditions: purified Pol-kappa, fluorescent strand-displacement substrate. The essentials: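 10 nM human Pol-kappa was preincubated with compound 15 min at room temperature, then 50 nM (final) primer/template substrate with TAMRA-labeled reporter strand and BHQ-2-labeled template added. Fluorescence (Ex 525, Em 598 nm) read at 0 and 10 min.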
DNA polymerase kappa (Homo sapiens), sequence (Q9UBT6 whole entry, looked up): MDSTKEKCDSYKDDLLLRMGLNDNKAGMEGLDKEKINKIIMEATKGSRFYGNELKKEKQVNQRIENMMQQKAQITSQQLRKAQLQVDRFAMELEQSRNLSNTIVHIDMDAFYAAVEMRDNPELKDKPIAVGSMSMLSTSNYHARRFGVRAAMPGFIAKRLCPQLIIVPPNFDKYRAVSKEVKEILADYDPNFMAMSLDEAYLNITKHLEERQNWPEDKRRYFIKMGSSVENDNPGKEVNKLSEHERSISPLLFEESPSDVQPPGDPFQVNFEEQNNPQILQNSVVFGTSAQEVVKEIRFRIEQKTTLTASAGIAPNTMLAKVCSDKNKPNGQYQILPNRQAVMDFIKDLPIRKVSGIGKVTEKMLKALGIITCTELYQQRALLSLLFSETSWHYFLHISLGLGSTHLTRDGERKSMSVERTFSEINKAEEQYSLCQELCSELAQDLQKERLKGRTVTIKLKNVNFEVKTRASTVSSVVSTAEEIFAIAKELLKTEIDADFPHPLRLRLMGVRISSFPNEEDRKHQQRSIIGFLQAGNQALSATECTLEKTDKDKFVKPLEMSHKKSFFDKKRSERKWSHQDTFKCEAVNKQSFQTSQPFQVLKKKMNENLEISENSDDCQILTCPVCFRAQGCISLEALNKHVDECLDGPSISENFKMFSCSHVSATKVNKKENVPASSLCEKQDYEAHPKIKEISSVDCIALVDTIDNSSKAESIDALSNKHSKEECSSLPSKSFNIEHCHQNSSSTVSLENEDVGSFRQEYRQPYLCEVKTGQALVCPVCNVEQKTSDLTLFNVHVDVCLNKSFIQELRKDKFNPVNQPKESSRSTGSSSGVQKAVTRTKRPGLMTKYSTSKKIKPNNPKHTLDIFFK

Test [13] addresses DNA polymerase eta (Homo sapiens) (UniProt Q9Y253). In words: qHTS for Inhibitors of Polymerase Eta: Confirmatory Assay for Cherry-picked Compounds (AID 720502). Also: potency is read from the fitted curve at half-maximal effect. As to conditions: Pol eta primer extension, TAMRA/BHQ fluorescence, 10 min. The essentials: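 Strand-displacement fluorescence (525 nm excitation, 598 nm emission) was read kinetically at 0 and 10 min after adding 50 nM final TAMRA-reporter/BHQ-2-template substrate. Beforehand, 10 nM Pol eta had been exposed to compound for 15 min at room temperature.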

Test [14] addresses RecQ-like DNA helicase BLM (Homo sapiens) (UniProt P54132). The test is described as follows: qHTS for Inhibitors of WRN Helicase: BLM Helicase Counterscreen for WRN Inhibitors (AID 720503). Also: potency is read from the fitted curve at half-maximal effect; nearly all actives have a fitted effect of over 60% in size. As to conditions: Recombinant BLM helicase DNA unwinding, red fluorescence. The essentials: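 BLM (1 nM) was preincubated with compounds for 15 min at room temperature in Tris-HCl pH 8.0, 50 mM NaCl, 2 mM MgCl2 buffer. Unwinding started with 100 nM DNA and 2 mM ATP (final); red fluorescence was read twice, 15 min apart.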

Inconclusive results are not listed. The list shows a part of the results. Calls of active or inactive are those of the source. Unless noted, calls follow the shape of the dose curve; as a rule, active = well fitted curve in the direction sought with a large enough effect; inconclusive = small, poorly fitted or top-dose-only effect, or another doubt; inactive = no such curve, though single readings can be large; an effect the other way counts as inactive or inconclusive.

Calcium and integrin-binding protein 1 (Homo sapiens), sequence (Q99828 whole entry, looked up): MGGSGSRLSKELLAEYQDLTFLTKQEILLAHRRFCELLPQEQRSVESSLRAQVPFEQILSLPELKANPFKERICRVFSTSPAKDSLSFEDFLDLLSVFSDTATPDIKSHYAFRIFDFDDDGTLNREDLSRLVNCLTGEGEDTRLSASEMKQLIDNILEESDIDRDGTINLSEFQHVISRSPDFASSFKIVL
DNA polymerase iota (Homo sapiens), sequence (Q9UNA4 whole entry, looked up): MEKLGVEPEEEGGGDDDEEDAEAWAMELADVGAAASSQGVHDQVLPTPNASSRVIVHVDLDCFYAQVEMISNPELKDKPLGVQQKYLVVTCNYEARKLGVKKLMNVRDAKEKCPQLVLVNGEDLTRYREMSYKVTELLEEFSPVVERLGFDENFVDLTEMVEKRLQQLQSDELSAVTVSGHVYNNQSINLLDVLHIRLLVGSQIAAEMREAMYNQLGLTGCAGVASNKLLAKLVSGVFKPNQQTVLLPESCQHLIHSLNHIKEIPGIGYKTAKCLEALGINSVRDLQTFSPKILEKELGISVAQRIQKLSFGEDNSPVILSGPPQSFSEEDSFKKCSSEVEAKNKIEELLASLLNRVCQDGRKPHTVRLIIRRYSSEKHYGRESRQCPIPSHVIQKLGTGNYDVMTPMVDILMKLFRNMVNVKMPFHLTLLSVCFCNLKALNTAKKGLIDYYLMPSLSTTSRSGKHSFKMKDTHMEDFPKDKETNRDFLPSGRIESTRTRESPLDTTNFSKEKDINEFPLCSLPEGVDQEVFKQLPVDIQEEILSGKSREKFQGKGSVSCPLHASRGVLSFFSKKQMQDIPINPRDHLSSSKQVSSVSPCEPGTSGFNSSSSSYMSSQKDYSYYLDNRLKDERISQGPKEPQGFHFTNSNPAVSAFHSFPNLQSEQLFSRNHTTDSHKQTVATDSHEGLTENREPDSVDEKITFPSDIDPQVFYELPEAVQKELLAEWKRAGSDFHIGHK
Lethal(3)malignant brain tumor-like protein 1 (Homo sapiens), sequence (Q9Y468 whole entry, looked up): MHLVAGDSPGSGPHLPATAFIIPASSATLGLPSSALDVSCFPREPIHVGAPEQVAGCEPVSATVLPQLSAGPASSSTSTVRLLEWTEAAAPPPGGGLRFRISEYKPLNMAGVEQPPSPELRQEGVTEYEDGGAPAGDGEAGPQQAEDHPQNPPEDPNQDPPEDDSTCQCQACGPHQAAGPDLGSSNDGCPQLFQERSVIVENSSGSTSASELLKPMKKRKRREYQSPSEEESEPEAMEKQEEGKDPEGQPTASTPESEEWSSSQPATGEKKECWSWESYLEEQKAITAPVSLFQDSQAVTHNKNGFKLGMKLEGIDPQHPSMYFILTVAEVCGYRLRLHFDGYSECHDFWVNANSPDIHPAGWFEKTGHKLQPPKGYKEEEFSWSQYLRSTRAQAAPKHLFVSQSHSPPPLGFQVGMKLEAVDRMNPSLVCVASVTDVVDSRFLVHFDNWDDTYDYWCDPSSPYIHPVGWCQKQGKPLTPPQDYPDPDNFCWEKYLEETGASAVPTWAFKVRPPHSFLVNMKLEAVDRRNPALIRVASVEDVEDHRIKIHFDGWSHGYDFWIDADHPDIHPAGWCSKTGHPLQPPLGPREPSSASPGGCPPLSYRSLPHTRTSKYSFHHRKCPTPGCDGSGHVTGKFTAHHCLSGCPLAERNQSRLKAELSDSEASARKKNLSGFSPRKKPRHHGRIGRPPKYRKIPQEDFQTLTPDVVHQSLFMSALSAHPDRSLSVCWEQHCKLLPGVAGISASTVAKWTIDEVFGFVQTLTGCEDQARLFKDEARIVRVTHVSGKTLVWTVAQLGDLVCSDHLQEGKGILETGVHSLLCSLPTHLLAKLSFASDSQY
RecQ-like DNA helicase BLM (Homo sapiens), sequence (P54132 whole entry, looked up): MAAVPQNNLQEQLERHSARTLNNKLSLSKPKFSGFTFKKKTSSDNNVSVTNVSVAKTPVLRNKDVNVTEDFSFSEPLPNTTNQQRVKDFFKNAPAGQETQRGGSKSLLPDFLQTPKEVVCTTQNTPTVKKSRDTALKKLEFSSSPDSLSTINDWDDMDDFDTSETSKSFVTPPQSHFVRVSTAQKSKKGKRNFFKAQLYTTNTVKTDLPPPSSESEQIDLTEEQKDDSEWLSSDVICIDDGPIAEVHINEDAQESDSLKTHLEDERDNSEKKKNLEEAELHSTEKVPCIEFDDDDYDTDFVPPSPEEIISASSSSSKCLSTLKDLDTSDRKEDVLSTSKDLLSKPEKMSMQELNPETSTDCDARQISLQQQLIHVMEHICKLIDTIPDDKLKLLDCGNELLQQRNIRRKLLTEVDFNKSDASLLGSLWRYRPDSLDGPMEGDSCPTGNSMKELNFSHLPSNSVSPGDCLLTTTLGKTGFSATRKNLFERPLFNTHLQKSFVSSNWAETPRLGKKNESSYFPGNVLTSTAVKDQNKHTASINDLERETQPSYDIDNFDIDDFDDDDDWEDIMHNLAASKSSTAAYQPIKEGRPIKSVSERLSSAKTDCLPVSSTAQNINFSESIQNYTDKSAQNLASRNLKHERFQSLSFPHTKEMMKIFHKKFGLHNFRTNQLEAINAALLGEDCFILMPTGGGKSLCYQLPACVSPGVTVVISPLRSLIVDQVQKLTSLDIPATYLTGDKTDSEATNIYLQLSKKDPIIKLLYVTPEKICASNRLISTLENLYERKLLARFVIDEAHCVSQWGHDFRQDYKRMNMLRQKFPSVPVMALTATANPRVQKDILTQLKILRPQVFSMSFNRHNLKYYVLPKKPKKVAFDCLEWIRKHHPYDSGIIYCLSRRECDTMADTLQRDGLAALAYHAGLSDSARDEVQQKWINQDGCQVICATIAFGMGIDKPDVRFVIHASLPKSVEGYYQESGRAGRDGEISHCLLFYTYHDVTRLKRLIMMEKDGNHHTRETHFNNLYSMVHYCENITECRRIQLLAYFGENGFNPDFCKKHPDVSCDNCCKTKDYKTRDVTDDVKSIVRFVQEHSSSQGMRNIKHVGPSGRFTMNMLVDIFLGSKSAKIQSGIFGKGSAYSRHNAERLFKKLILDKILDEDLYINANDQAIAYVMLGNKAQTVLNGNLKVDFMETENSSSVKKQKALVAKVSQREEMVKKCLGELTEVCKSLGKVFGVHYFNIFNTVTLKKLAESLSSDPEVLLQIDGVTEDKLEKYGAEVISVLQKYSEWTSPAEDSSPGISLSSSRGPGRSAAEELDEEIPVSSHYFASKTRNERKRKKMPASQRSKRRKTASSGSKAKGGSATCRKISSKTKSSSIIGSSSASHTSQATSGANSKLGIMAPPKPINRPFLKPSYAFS
Cytochrome P450 3A4 (Homo sapiens), sequence (P08684 whole entry, looked up): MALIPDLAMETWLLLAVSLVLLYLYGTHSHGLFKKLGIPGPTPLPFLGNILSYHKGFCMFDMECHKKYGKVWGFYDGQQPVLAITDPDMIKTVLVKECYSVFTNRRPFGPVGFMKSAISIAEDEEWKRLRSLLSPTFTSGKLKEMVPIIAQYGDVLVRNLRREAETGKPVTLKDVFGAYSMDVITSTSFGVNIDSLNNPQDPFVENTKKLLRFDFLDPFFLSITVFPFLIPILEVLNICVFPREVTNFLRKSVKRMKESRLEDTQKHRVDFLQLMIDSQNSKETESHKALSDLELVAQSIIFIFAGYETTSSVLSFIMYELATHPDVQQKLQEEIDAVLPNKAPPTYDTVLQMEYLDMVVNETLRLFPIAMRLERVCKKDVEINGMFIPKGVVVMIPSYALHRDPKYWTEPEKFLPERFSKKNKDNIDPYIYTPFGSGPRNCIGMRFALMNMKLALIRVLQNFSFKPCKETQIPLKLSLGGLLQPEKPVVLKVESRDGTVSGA
Phosphoglycerate kinase, glycosomal (Trypanosoma brucei brucei), sequence (P07378 whole entry, looked up): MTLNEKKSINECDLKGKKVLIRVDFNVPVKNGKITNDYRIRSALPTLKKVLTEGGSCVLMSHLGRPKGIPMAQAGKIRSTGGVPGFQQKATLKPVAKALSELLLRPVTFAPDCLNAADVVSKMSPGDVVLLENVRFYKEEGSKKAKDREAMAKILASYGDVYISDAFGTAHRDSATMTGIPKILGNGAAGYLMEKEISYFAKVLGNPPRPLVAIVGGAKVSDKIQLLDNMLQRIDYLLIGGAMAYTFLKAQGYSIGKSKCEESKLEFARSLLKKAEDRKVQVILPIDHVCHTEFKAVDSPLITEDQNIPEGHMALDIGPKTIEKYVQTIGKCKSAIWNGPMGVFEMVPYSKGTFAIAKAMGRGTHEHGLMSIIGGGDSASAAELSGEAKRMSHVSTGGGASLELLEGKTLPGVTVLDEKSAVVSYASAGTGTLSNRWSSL

For `CCN(CC)CCn1c(-c2ccccc2)nc2c(NCCO)nc(C)nc21`, in test [1], the molecule was called inactive. Further, the Potency entry in test [2] and in test [3] was “inactive” in each case.

For `Cc1ccccc1NC(=O)CN1C(=O)N/C(=C\c2cccn2-c2cccc(C(=O)O)c2)C1=O`, the Potency is 28.2 µM (active) in test [4]; 1.78 µM (active) in test [5]; 1.5 µM (active) in test [6]; 5.8 µM (active) in [8]; 16.8 µM (active) in test [9]; 6.07 µM (active) in test [10]. The Potency in [12] is 2.99 µM (active); in [13] it was 16.9 µM (active); in [14] it was 7.64 µM (active). Besides, the call in [7] and in test [11] was inactive. Moreover, the Potency result in [3] was “inactive”.
